Structures are written as SMILES. Results filed as inconclusive are left out. Active and inactive are the calls of the source. The calls were made as follows, unless noted: active = hit-call score of the fitted dose curve at least 0.9, where 1 is the maximum; inconclusive = response in the unintended direction; inactive = score below 0.9.

Test [1] deals with rat Adenylate Cyclase, Forskolin Stimulated, Adcy5 (gene 64532) (UniProt Q04400). The test can be described thus: NVS_ENZ_rACFSKBinding: NovaScreen (NVS) Enzymatic Assay for rat Adenylate Cyclase, Forskolin Stimulated (AID 2283232). Put shortly: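 Chemicals were first tested at 25 uM in duplicate, then hits run as concentration series with top concentration 50 uM. Enzyme source was rat forebrain membranes; radiometric filter read-out after 1 h, referenced to DMSO.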
Sequence of rat Adenylate Cyclase, Forskolin Stimulated, Adcy5 (gene 64532) (Q04400 whole entry, looked up): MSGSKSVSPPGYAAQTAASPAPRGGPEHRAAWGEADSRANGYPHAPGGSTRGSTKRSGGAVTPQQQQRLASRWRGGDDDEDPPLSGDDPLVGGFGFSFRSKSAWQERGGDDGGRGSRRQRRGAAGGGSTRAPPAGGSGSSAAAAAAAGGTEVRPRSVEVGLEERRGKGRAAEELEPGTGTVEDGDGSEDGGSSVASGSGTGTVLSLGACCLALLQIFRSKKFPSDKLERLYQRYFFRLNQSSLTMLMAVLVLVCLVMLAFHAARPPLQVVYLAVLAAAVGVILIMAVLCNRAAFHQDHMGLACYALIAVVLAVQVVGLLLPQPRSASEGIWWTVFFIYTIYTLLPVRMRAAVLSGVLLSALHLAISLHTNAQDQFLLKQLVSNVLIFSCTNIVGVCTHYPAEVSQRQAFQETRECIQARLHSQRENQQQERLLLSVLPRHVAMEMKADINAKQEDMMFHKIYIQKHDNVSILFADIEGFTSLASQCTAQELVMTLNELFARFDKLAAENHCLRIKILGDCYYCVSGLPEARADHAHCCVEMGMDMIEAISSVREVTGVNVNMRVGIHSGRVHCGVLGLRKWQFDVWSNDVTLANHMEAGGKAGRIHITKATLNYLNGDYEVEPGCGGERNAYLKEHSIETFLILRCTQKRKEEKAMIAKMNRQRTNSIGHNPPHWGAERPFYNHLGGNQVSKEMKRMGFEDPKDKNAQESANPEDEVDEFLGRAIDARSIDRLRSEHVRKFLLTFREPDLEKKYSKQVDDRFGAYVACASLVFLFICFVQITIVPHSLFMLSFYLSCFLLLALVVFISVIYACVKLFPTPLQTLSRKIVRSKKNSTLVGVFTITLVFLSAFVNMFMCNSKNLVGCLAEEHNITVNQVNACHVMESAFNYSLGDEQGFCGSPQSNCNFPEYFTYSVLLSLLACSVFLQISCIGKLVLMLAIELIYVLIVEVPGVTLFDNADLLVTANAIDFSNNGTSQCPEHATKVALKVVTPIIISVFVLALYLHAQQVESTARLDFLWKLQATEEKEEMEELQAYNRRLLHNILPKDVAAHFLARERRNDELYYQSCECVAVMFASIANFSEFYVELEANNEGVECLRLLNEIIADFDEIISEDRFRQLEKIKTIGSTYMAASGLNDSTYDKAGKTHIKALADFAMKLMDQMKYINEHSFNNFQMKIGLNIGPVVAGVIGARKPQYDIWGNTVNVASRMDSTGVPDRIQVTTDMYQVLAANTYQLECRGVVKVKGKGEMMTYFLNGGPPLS

Test [2] has as its target rat Corticotropin Releasing Factor Receptor (CRF), Crhr1 (gene 58959) (UniProt P35353). The test can be described thus: NVS_GPCR_rCRF: NovaScreen (NVS) G Protein-Coupled Receptor Assay for rat Corticotropin Releasing Factor Receptor (CRF) (AID 2283300). Put shortly: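 Single-concentration (25 uM, duplicate) radioligand binding on rat cortical membrane preparations, counted by scintillation after 2 h. Activity scored as signal loss relative to DMSO negative control.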

Test [3] addresses human Raf-1 Proto-Oncogene, serine/threonine Kinase (RAF1), RAF1 (gene 5894) (UniProt P04049). Description: NVS_ENZ_hRAF1: NovaScreen (NVS) Enzymatic Assay for human Raf-1 Proto-Oncogene, serine/threonine Kinase (RAF1) (AID 2283216). The procedure, abridged:
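Single-point screening at 25 uM (duplicate), followed by singleton concentration-response to 50 uM maximum for chemicals exceeding threshold. Enzyme activity from fluorescent substrate-product mobility-shift separation after 1 h, relative to DMSO.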

Test [4] addresses human Tyrosine Protein Kinase Receptor Tie-2 (Tie2), TEK (gene 7010) (UniProt Q02763). The test can be described thus: NVS_ENZ_hTie2: NovaScreen (NVS) Enzymatic Assay for human Tyrosine Protein Kinase Receptor Tie-2 (Tie2) (AID 2283225). The procedure, abridged: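 Substrate and product were separated by mobility shift and detected by fluorescence after a 1-hour reaction with recombinant Tie2. Chemicals passing a 25 uM single-point screen were titrated to a maximum of 50 uM. Results were normalized to DMSO baseline.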

In test [5] the target is Voltage-dependent N-type calcium channel subunit alpha-1B (Rattus norvegicus) (UniProt Q02294). The test can be described thus: NVS_IC_rCaChN: NovaScreen (NVS) Ion Channel Assay for rat Calcium Channel, Type N (CaChN) (AID 2283317).
Test [6] addresses rat Acetylcholinesterase (AChE), Ache (gene 83817) (UniProt P37136). Description: NVS_ENZ_rAChE: NovaScreen (NVS) Enzymatic Assay for rat Acetylcholinesterase (AChE) (AID 2283233). Put shortly: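 Compounds first screened at 25 uM in duplicate, then those passing threshold tested in concentration series up to 50 uM, against AChE from rat brain membranes. Enzyme activity read by absorbance at 0.33 h; inhibition scored versus DMSO.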

The target of test [7] is human Neonicotinoid receptor (NNR), CHRNA2 (gene 1135) (UniProt Q15822). The test can be described thus: NVS_LGIC_hNNR_NBungSens: NovaScreen (NVS) Ligand-Gated Ion Channel Assay for human Neonicotinoid receptor (NNR) (AID 2283313). The procedure, abridged:
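Compounds first screened in duplicate at 25 uM, then actives re-tested in single-replicate dose series up to 50 uM. Binding measured as displacement of specific radioligand from neuroblastoma membrane receptors after 2 h, scintillation read on filters.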

Test [8] has as its target human Protein Tyrosine Phosphatase Receptor Type C (PTPRC), PTPRC (gene 5788) (UniProt P08575). The test can be described thus: NVS_ENZ_hPTPRC: NovaScreen (NVS) Enzymatic Assay for human Protein Tyrosine Phosphatase Receptor Type C (PTPRC) (AID 2283212). The procedure, abridged: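 Absorbance-based phosphatase activity of human PTPRC protein extracted from yeast was measured 1 h post-dosing. Compounds first tested at 25 uM in duplicate, then those passing threshold in singleton concentration series to 50 uM.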

In test [9] the target is Norway rat Vesicular Monoamine Transporter (VMAT2), neurotransmitter transporter, Slc18a2 (gene 25549) (UniProt Q01827). The test can be described thus: NVS_TR_rVMAT2: NovaScreen (NVS) Transporter Assay for Norway rat Vesicular Monoamine Transporter (VMAT2), neurotransmitter transporter (AID 2283376).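 Also: actives lower the bound radioligand signal below the DMSO level.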 Put shortly:
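Using rat forebrain membranes, specific radioligand binding to VMAT2 was measured by filtration and scintillation counting after 1 hour. Chemicals screened at 25 uM in duplicate, actives retested in concentration series, DMSO baseline.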

Test [10] concerns the target rat Neurotensin Receptor (NTS), Ntsr1 (gene 366274) (UniProt P20789). The test can be described thus: NVS_GPCR_rNTS: NovaScreen (NVS) G Protein-Coupled Receptor Assay for rat Neurotensin Receptor (NTS) (AID 2283308). The procedure, abridged:
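Single-point duplicates at 25 uM, then concentration series to 50 uM max for hits, measured radioligand displacement on rat forebrain membrane preparations. Bound label counted by filtration scintillation at 1 h; signal loss relative to DMSO fitted.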

The target in test [11] is rat Gamma-Aminobutyric Acid Type A Receptor BDZ, alpha 6 site (GABARa6), Gabra6 (gene 29708) (UniProt P30191). Description: NVS_LGIC_rGABARa6: NovaScreen (NVS) Ligand-Gated Ion Channel Assay for rat Gamma-Aminobutyric Acid Type A Receptor BDZ, alpha 6 site (GABARa6) (AID 2283339). Put shortly:
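Actives from a 25 uM duplicate screen were retested in concentration series (max 50 uM). Specific radioligand displacement from rat cerebellar membranes was counted by filter-based scintillation at 1 h; DMSO served as baseline.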

The nature of test [12]: Tanguay_ZF_120hpf_MUSC: Oregon State University Tanguay Lab 120 Hour Post-fertilization zebrafish Assay for Muscle Malformation (AID 2284401; active = hit-call score of the fitted dose curve at least 0.9, where 1 is the maximum; inactive = score below 0.9). The procedure, abridged: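 Scored as a binary brightfield endpoint at 120 hpf, fitted versus DMSO. Single dechorionated wild-type (Tropical 5D) zebrafish embryos per well, statically exposed at 28C from 6 hpf onward with final DMSO 0.64%.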

The target of test [13] is rat Oxytocin Receptor (OXT), Oxtr (gene 25342) (UniProt P70536). The test can be described thus: NVS_GPCR_rOXT: NovaScreen (NVS) G Protein-Coupled Receptor Assay for rat Oxytocin Receptor (OXT) (AID 2283330). The procedure, abridged: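 Binding to rat uterine membrane receptor was followed by scintillation counting of filter-trapped radioligand after 1 h. A 25 uM duplicate single-point screen preceded concentration series with a top of 50 uM. Signal loss was analysed relative to DMSO.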
Sequence of rat Oxytocin Receptor (OXT), Oxtr (gene 25342) (P70536 whole entry, looked up): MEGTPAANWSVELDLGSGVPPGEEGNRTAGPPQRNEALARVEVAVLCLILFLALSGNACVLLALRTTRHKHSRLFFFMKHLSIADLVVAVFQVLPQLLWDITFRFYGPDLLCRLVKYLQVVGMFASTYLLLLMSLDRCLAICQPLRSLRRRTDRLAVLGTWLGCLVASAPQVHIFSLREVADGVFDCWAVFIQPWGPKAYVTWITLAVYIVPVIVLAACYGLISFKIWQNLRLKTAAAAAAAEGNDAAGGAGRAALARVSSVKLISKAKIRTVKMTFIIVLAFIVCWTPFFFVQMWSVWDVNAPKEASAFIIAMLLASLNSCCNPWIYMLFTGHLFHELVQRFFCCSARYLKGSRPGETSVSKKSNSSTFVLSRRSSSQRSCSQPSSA

Test [14] has as its target Estrogen receptor (Homo sapiens) (UniProt P03372). Description: NVS_NR_hER: NovaScreen (NVS) Nuclear Receptor Binding Assay for human Estrogen Receptor (ER) (AID 2283348). The procedure, abridged:
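Cell-free MCF7-derived ER preparation, specific radioligand displaced by test compound, read by scintillation counting 18 h post-dosing. Duplicate single-point 25 uM screen, then concentration-response confirmation; DMSO baseline.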

Test [15] addresses mouse Estrogen Receptor alpha (Era), Esr1 (gene 13982) (UniProt P19785). Description: NVS_NR_mERa: NovaScreen (NVS) Nuclear Receptor Binding Assay for mouse Estrogen Receptor alpha (Era) (AID 2283378). Put shortly:
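Cell-free radioligand competitive displacement binding, read by filter-based scintillation counting 18 h after dosing. Primary screen run in duplicate at 25 uM, actives retested in concentration series; loss of signal versus DMSO.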

The nature of test [16]: TOX21_p53_BLA_p3_viability: Viability Assessment in the Tox21 HCT-116 p53 Agonism Beta-lactamase Assay, Phase 3 (AID 2283593).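 Also: cells exposed to compound for 16 h before reading.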 The procedure, abridged:
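Cellular ATP was quantified by CellTiter-Glo luminescence, read after 30 min at room temperature. Beforehand, HCT116 cells (4000/well) received compound 5 h post-seeding, 217-fold diluted from DMSO, then incubated 16 h at 37C.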

The target in test [17] is Cellular tumor antigen p53 (Homo sapiens) (UniProt P04637). Description: TOX21_p53_BLA_p3_ratio: Tox21 HCT-116 p53 Agonism Beta-lactamase Assay, Ratio, Phase 3 (AID 2283596). The procedure, abridged:
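Cells were seeded at 4000/well, rested 5 h at 37C, then dosed with DMSO compound solutions (217-fold dilution) for 16 h. CCF4-AM substrate was loaded for 2 h at room temperature, and the 460/530 nm emission ratio was fitted for gain of signal versus DMSO.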

Test [18] has the same target. Description: TOX21_p53_BLA_p5_ratio: Tox21 HCT-116 p53 Agonism Beta-lactamase Assay, Ratio, Phase 5 (AID 2283599). The procedure, abridged:
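Beta-lactamase reporter ratio (blue 460 nm over green 530 nm, 405 nm excitation) after 2 h CCF4-AM loading, in HCT-116 cells exposed 16 h at 37 C to compounds pinned at 217-fold dilution. Increases relative to DMSO baseline scored.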

A short description of test [19]: TOX21_p53_BLA_p5_viability: Viability Assessment in the Tox21 HCT-116 p53 Agonism Beta-lactamase Assay, Phase 5 (AID 2283600). Put shortly: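 Decreased CellTiter-Glo luminescence denotes lost viability. Exposure: 16 h at 37C, 5% CO2, with compounds from DMSO stocks diluted 217-fold in wells of 4000 cells.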
Test [20] deals with Cellular tumor antigen p53 (Homo sapiens) (UniProt P04637). Description: TOX21_p53_BLA_p4_ratio: Tox21 HCT-116 p53 Agonism Beta-lactamase Assay, Ratio, Phase 4 (AID 2283601). The procedure, abridged:
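Signal is the blue/green (460nm/530nm) ratio of cleaved versus uncleaved CCF4-AM substrate, read after 2 h substrate loading. Cells were HCT116 carrying the p53-responsive beta-lactamase reporter, dosed 16 h at 37C, 5% CO2; CellTiter-Glo measured in parallel.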

Test [21] can be described thus: ACEA_ER_AUC_viability: ACEA Biosciences xCELLigence Real-Time Cell Analysis on Estrogen Receptor Agonism for Viability (AID 2283782).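 Also: hit means loss of impedance signal meaning reduced cell growth or viability.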 Put shortly:
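Viability endpoint: reduced impedance area under the curve relative to DMSO, recorded by real-time electrode sensing over ~80 h of continuous exposure. Duplicate plates of T47D in hormone-depleted medium; eight concentrations, 1:4 dilutions, 100 uM maximum.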

Sequence of Norway rat Vesicular Monoamine Transporter (VMAT2), neurotransmitter transporter, Slc18a2 (gene 25549) (Q01827 whole entry, looked up): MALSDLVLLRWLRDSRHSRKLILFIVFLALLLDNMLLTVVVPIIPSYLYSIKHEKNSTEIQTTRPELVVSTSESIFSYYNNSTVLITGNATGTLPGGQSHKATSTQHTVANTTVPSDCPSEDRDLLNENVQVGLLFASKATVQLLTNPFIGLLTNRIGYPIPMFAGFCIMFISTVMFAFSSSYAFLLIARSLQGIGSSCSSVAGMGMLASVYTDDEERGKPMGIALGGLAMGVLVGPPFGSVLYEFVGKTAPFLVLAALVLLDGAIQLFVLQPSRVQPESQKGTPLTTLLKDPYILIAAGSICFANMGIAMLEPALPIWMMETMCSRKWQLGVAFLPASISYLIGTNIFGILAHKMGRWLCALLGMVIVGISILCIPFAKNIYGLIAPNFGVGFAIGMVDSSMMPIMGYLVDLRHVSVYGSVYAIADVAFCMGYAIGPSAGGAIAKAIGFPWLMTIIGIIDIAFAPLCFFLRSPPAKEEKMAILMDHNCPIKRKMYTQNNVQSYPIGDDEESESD
Sequence of Cellular tumor antigen p53 (Homo sapiens) (P04637 whole entry, looked up): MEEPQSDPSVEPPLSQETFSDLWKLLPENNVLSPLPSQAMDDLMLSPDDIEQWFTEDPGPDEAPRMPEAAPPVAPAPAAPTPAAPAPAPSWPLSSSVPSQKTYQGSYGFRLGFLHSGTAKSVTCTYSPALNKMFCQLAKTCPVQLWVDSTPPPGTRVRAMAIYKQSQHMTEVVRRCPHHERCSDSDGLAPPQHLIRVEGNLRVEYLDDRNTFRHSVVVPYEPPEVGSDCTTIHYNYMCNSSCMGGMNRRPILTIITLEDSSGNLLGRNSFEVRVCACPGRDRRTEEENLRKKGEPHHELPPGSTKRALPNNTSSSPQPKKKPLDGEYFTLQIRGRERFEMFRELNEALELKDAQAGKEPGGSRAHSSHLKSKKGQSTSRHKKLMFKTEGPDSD
Sequence of rat Neurotensin Receptor (NTS), Ntsr1 (gene 366274) (P20789 whole entry, looked up): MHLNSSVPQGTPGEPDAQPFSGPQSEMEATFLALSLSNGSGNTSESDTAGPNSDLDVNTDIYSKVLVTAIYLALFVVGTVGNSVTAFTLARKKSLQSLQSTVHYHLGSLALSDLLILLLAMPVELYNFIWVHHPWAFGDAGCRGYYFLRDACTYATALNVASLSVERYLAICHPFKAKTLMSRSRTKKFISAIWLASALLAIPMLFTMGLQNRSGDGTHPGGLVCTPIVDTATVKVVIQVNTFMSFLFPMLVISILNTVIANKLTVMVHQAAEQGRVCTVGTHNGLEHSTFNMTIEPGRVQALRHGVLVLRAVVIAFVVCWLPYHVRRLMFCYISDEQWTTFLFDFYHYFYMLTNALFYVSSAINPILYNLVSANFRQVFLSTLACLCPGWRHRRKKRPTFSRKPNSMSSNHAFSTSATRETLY
Sequence of rat Gamma-Aminobutyric Acid Type A Receptor BDZ, alpha 6 site (GABARa6), Gabra6 (gene 29708) (P30191 whole entry, looked up): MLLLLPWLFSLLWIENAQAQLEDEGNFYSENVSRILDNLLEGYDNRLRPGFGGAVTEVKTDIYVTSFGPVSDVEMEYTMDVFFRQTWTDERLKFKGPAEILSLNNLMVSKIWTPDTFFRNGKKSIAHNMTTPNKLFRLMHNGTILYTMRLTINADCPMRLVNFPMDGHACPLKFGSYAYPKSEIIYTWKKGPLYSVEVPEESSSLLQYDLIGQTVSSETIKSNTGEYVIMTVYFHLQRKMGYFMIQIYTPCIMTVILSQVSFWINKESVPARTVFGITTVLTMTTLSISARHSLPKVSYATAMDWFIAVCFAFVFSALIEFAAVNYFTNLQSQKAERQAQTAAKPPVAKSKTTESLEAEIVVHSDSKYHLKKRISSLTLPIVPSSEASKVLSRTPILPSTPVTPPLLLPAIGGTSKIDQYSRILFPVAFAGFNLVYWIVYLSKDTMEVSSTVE
Sequence of human Protein Tyrosine Phosphatase Receptor Type C (PTPRC), PTPRC (gene 5788) (P08575 whole entry, looked up): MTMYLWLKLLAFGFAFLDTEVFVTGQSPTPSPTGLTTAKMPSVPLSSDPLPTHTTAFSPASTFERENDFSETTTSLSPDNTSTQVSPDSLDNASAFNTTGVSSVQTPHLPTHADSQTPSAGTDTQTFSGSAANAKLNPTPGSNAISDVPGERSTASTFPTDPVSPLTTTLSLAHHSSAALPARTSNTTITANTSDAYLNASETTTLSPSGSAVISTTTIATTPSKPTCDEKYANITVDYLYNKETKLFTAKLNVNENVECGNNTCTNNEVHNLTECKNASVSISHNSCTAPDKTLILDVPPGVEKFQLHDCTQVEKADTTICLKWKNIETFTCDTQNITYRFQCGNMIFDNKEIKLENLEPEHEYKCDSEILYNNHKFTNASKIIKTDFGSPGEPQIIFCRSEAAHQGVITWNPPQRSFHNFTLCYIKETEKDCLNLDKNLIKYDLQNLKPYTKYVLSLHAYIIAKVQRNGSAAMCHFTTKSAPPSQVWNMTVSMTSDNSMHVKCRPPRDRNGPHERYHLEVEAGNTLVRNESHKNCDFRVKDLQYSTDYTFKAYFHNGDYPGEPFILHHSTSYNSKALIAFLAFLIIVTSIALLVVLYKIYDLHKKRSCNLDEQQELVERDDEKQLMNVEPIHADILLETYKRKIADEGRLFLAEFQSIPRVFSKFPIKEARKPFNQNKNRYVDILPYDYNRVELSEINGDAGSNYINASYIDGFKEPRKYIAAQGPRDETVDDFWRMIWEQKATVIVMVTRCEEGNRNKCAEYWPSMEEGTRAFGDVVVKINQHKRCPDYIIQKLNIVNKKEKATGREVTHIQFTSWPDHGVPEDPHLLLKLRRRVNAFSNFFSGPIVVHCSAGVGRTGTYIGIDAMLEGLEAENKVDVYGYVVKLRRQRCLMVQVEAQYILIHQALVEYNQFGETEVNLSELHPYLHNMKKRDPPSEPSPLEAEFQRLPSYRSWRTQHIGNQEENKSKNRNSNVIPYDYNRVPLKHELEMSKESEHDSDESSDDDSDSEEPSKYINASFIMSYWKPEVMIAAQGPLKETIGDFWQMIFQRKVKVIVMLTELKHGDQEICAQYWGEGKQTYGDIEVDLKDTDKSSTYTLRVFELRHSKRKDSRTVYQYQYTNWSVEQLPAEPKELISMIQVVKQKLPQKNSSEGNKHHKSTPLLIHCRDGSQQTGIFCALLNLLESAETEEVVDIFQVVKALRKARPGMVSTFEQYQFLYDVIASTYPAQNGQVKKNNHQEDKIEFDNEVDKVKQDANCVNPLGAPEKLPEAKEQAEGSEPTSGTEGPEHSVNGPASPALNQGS

Regarding `O=c1[nH]sc2ccccc12`, the AC50 – broadly, the concentration at which the activity in the assay is half-maximal – in test [1] was 16.2 µM (active); in [2], 17 µM (active).

Regarding `c1ccc2ncccc2c1`, in test [3], the molecule was called inactive.

In the case of `CC(=O)OCCC(C)C`, the call in test [4] and in [5] was inactive.

Take `Cn1cnc2c1c(=O)[nH]c(=O)n2C`: in test [6], the molecule was called inactive. Also, in [7], the half-maximal activity concentration (AC50) was 15.4 µM (active).

In the case of `Nc1ccc(Nc2ccccc2)cc1`, the values for the half-maximal activity concentration (AC50) in [8], in test [1] and in test [9] were 19.1 µM (active), 39.6 µM (active) and 8.65 µM (active), respectively.

As to `COC(=O)c1ccc(I)cc1S(=O)(=O)NC(=O)Nc1nc(C)nc(OC)n1`, in test [10], the molecule was classed as inactive.

For the molecule `COC(=O)c1ccccc1C(=O)O`, the result in test [10] was inactive.

In the case of `CC=Cc1ccc(OCC)c(O)c1`, the call in test [11] was inactive.

As to `Cc1cc(C)c(C=O)c(C)c1`, the outcome in [9] was inactive.

Consider `OCC(CO)(CBr)CBr`, for which the molecule was called inactive in [9].

Consider `OCCC(F)(F)C(F)(F)C(F)(F)C(F)(F)C(F)(F)C(F)(F)C(F)(F)C(F)(F)F`, for which the outcome in test [12] was inactive.

On to `O=C1OC(=O)C2C3C=CC(C3)C12` (configuration not stated), for which, in test [13], the molecule was called inactive.

With `CCOC(=O)COc1ccc2c(c1)CC(NCC(O)c1cccc(Cl)c1)CC2` (configuration not stated), in test [13], the molecule was classed as inactive.

Consider `Cc1cccc(C)c1[N+](=O)[O-]`, for which the molecule was called inactive in test [11].

As for `COP(=O)(OC)Oc1ccc([N+](=O)[O-])cc1`, the result in test [14], in [15], in test [16], in test [17], in [18] and in test [19] was inactive. The result in test [20] and in test [21] was inactive.

The record behind these values is PubChem BioAssay (EPA / NIEHS).
